# AmpC inh no det = AmpC beta-lactamase inhibition, detergent-free assay; AID 585; 1.8% of 71,000 active; Potency, µM (top dose mostly 28.7 µM), without a hit: at the highest dose activity change, negative = inhibition; AmpC nitrocefin hydrolysis, absorbance 480 nm, no detergent; note: % of control where 0% means no effect
# Target sequence (P00811 whole entry, looked up): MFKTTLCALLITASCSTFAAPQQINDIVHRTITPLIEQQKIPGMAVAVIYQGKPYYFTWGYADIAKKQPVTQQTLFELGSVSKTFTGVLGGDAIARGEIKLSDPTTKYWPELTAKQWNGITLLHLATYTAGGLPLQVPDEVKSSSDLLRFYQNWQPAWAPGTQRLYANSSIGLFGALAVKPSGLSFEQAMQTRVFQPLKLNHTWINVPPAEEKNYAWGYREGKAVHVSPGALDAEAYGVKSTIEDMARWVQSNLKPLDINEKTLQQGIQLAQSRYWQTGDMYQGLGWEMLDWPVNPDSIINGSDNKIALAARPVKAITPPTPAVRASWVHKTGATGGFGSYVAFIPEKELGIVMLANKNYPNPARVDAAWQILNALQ
#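 Enzyme, pH 7.0 phosphate. Compound titrations were pre-incubated with AmpC for 15 min at room temperature before nitrocefin (stock 800 uM) addition; product formation was recorded at 480 nm every 20 s for 4 min.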
# Anthrax LT inh = inhibitors of anthrax lethal toxin internalization. Cells, anthrax lethal toxin internalization, FRET ratio (460/530). Potency, µM (series often up to 40 µM), for the others: at the highest dose activity change, negative = inhibition, hits mostly inhibitors. 0.67% of 70,000 active. AID 912; note: % is set by controls: 0 for no effect and ±100 for the full control effect; nearly all actives have a fitted effect of over 50% in size
# AmpC det inh = inhibitors of E. coli AmpC beta-lactamase with detergent. 0.09% of 71,000 active. purified AmpC, nitrocefin hydrolysis with detergent. P00811. Potency, µM (series often up to 28.7 µM), inactives show at the highest dose activity change, negative = inhibition; active = well fitted curve in the direction sought with a large enough effect; inconclusive = small, poorly fitted or top-dose-only effect; note: % is set by controls: 0 for no effect and ±100 for the full control effect
#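 E. coli AmpC (5.3 nM) in 20 mM phosphate pH 7.0 with 0.01% Triton X-100, preincubated 15 min RT with compound; nitrocefin (2 uL of 800 uM stock) hydrolysis followed by 480 nm absorbance every 20 s over 4 min.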
# SmPrx2 inh = inhibitors of Schistosoma mansoni peroxiredoxin 2. S. mansoni Prx2 activity coupled to TGR/GSH (TGR is thioredoxin glutathione reductase), NADPH fluorescence loss, qHTS. Potency, µM. 0.07% of 65,000 active
#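 Purified S. mansoni TGR and Prx2 in pH 7.4 phosphate buffer with EDTA and Tween-20 were preincubated with compounds for 15 min. Further NADPH/GSH was added, then a 2.5 mM H2O2 aliquot initiated turnover, followed kinetically by NADPH fluorescence.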
# * = called active by the depositor; i = inactive; ? = inconclusive; · = not tested or not shown; ! = not confirmed by another sample; [ ] = another dose, or the depositor's remark. Hits are enriched below; roughly 2.6% of the tested compounds scored in any of these assays. Unless noted, calls come from the whole dose curve. Potency is the fitted concentration of half-maximal effect.
SMILES,AmpC inh no det,Anthrax LT inh,AmpC det inh,SmPrx2 inh
COc1cccc(Cn2c(=O)c(C)nc3cnc(N(C)C)nc32)c1,102%,6%,-1%,>57
O=C(NC1CCCCC1)N1CCC(n2c(=O)[nH]c3ccccc32)CC1,3.2µM*[single pt active],-14%,18%,>57
CCCCC#Cc1nc(NC)c2ncn([C@@H]3O[C@@H](CO)[C@H](O)[C@H]3O)c2n1,33%,-3%,-2%,>57
O=c1oc2c(O)c(O)cc3c(=O)oc4c(O)c(O)cc1c4c23,7.9µM*,?,?,>57
CNC(=O)c1c(I)c(C(=O)NCC(=O)Nc2c(I)c(C(=O)O)c(I)c(C(=O)NCCO)c2I)c(I)c(N(C)C(C)=O)c1I,-3%[12.8 µM],-6%[3.58 µM],1%[12.8 µM],>57
O=C(Cn1ncc2c(=O)oc3ccccc3c21)N(Cc1ccco1)C1CCCCC1,3.2µM*[single pt active],-15%,10%,>57
c1ccc(C2=Nn3c(nnc3-c3cc(-c4ccccc4)n[nH]3)SC2)cc1,38%,13µM*,3%,>57
CCOC(=O)N1CCC(NC(=O)C2CCCN(Cc3nc(-c4cccc(Cl)c4)oc3C)C2)CC1 (centres undefined),90%,?,10%,>57
Cc1nnc(SCC(=O)Nc2nsc(-c3ccccc3)n2)s1,-12%,·,-4%,>57
Cc1cccc2cc(C#N)c(SCC(=O)N3CCC(C)CC3)nc12,29%,-2%,-4%,>57
Cn1c(=O)c(-c2cccs2)nc2cnc(OCc3ccccc3)nc21,5%,-5%,-4%,>57
CCNc1ncc2nc(C)c(=O)n(C)c2n1,28%,5%,1%,>57
COCCNC(=O)c1ccc(CS(=O)(=O)c2ccc(OC)cc2)o1,4µM*[single pt active],-9%,11%,>57
COc1ccc(S(=O)(=O)N2CCCC(C(=O)Nc3cccnc3)C2)cc1Cl (centres undefined),41%,-10%,10%,>57
O=C1c2ccccc2C(Nc2ccc(Cl)cn2)N1c1ccccn1 (centres undefined),4µM*[single pt active],-22%,15%,>57
N#Cc1ccc(CN2CCCC3(CCN(C(=O)c4cnccn4)CC3)C2)cc1,126%,9%,-1%,>57
C/C(=N\NC(=O)c1ccncc1)c1ccc2ccccc2c1O,11%[5.75 µM],-10%[8 µM],-4%[5.75 µM],>57
CC1CCCCN1CCNC(=O)CC1Oc2ccccc2NC1=O (centres undefined),2.5µM*[single pt active],?,13%,>57
COc1ccccc1OCCCCNC(C)(C)C,-8%,-16%,7%,>57
CC(C)(C)NC(=O)c1ccc(NC(=O)C2COc3ccccc3O2)cc1 (centres undefined),8%,14%,-2%,>57
CCOC(=O)c1c(NC(=O)c2cccs2)sc2c1CCCC2,-4%,-21%,11%,·
CCn1c(=O)c2cc(C(=O)N3CCCC3)sc2c2ccccc21,4µM*[single pt active],-10%,14%,>57
O=c1c(-c2ccc(F)cc2)nc2cnc(N3CCNCC3)nc2n1C1CC1,20%,?,-1%,>57
O=C(COC(=O)c1cccc(NC(=O)c2ccco2)c1)c1ccc(Br)cc1,-24%,13µM*,1%,>57
CCCN1CCN(C(=O)C2CCN(S(=O)(=O)c3ccc4c(c3)oc(=O)n4C)CC2)CC1,4µM*[single pt active],?,11%,>57
SMILES,AmpC inh no det,Anthrax LT inh,AmpC det inh,SmPrx2 inh
c1ccc(CC2CCN(c3nc4ccccc4n4nnnc34)CC2)cc1,13µM*,-8%,12%,>57
Cc1ccc2c(c1)NC(=O)C(CC(=O)NCCCN1CCCC1)O2 (centres undefined),4µM*[single pt active],-5%,9%,>57
CC(=O)OCC1OC(c2ccc3c(c2)OCO3)C=CC1OC(C)=O (centres undefined),·,-7%[8 µM],·,·
O=C(Nc1nccs1)C1(S(=O)(=O)c2ccc(Cl)cc2)CC1,4%,8%,-3%,>57
Cn1c(C(C#N)C(=O)c2sc3ccccc3c2Cl)nc2ccccc21 (centres undefined),13µM*,?,-1%,>57
CCOc1ccccc1N1CSC2=C(C#N)C(c3c(OC)ccc4ccccc34)CC(=O)N2C1 (centres undefined),2.5µM*[single pt active],?,12%,>57
CCCc1cc(C(=O)Nc2cc(Br)ccc2O)no1,16µM*[single pt active],?,6%,>57
CCC/C=C(\CCC)C(NC(=O)c1ccccc1)c1ccccc1 (centres undefined),-3%,-26%,23%,>57
COc1cccc(-c2nccc(NCc3cnc(C)cn3)n2)c1,24%,?,12%,>57
NS(=O)(=O)c1cc([C@@]2(O)NC(=O)c3ccccc32)ccc1Cl,9%[12.8 µM],3%[3.58 µM],-1%[12.8 µM],>57
N[C@@H](CP(=O)(O)O)C(=O)O,-2%[5.75 µM],-12%[8 µM],-5%[5.75 µM],>57
CC(=O)c1ccc(OCC(O)CN2C(C)(C)CC(O)CC2(C)C)cc1 (centres undefined),4µM*[single pt active],1%,14%,>57
Cc1c(C(=O)Nc2ccncc2)sc2nc(-c3ccccc3)cn12,22%,-17%,12%,>57
COc1ccc(CNC(=O)Cc2nn(C)c(=O)c3ccccc23)cc1,3%,-9%,-2%,>57
CCCCN(C(=O)c1ccc(Cl)cc1)C1CC2CCC(C1)N2C (centres undefined),4µM*[single pt active],?,12%,>57
Cc1cccc(CNc2cc(-c3ccccc3C)ncn2)c1,22%,7%,0%,>57
COc1cccc(Cn2c(=O)c(-c3ccccc3)nc3cnc(N(C)C)nc32)c1,-2%,?,3%,>57
Clc1ccc(C(c2ccc(Cl)cc2)C(Cl)(Cl)Cl)cc1,?,6.3µM*,14%,·
C[N+](C)([O-])Cc1cc(-c2ccccc2)ccc1O,-5%[5.75 µM],-6%[8 µM],-3%[5.75 µM],>57
COc1ccc2[nH]cc(CCNc3ncnc4ccc(-c5cccnc5)cc34)c2c1,0%,-10%,9%,>57
COc1ccccc1OCc1nnc(SCC(=O)c2cc(Cl)ccc2OC)o1,35%,13µM*,0%,>57
CCCC[C@@H]1CN2[C@H](c3ccc(Br)cc3)[C@H](C)CC[C@H]2C(=O)O1,·,-3%[1.6 µM],·,·
Cc1cc(/C=N/n2cnnc2)c(C)n1-c1ccc(OCc2ccc(F)cc2)cc1,99%,13µM*,-3%,>57
Nc1nc(N2CCCCC2)nc2ccccc12,18%,20µM*,-7%,>57
CCOC(=O)c1ccc(N2CSC3=C(C#N)C(c4cccs4)CC(=O)N3C2)cc1 (centres undefined),2.5µM*,-19%,7%,>57
COC(=O)[C@@H]1C[C@@H]1[C@@H](NP(=O)(c1ccccc1)c1ccccc1)c1ccccc1,96%,-6%,2%,·
N[C@@H](Cc1ccc(O)c(O)c1)C(=O)O,-11%[12.8 µM],-10%[3.58 µM],1%[12.8 µM],>57
Cn1c(=O)c(-c2ccc(F)cc2)nc2cnc(OCc3ccccc3)nc21,1%,?,-1%,>57

# Source: PubChem BioAssay
